These results are taken from PubChem BioAssay (NCATS).

Structures are written as SMILES. Inconclusive results are not listed. Unmarked numbers belong to inactive results. Active and inactive are the calls of the source. Calls come from the whole dose curve; as a rule, active = well fitted inhibition curve with a large enough effect; inconclusive = small, poorly fitted or top-dose-only effect; inactive = flat fitted curve, though single readings scatter. Where a SMILES comes first, the peptide text is derived from it.
% is set by controls: 0 for no effect and ±100 for the full control effect.
Note: nearly all actives have a fitted effect of over 65% in size.

Chain of Phospholipid hydroperoxide glutathione peroxidase GPX4 (Homo sapiens) (P36969 whole entry, looked up): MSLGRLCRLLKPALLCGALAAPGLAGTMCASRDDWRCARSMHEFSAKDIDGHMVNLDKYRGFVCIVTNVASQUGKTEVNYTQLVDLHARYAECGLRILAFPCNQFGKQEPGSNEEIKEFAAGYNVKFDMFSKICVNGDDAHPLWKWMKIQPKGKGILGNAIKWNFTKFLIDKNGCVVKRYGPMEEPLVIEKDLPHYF

The target of the first test is Glutathione peroxidase 1 (Homo sapiens) (UniProt P07203). The test can be described thus: Primary qHTS Assay for Inhibitors of Recombinant Selenoprotein Glutathione Peroxidase 1 (GPX1) (AID 1845191). The settings on record: recombinant GPX1, GR-coupled NADPH fluorescence, 15 min; series mostly up to 27.7 µM; activity, negative = inhibition: at the top concentration. The procedure, abridged: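 GR-coupled assay: compounds preincubated 30 min at room temperature with GPX1, then reaction started with CHP; final 10 nM GPX1, 1 mM GSH, 0.5 mM CHP, 0.5 mM NADPH, 100 nM GR, 0.01% BSA, pH 7.5 Tris buffer. NADPH fluorescence (340/450 nm) read at 0 and 15 min.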
Chain of Glutathione peroxidase 1 (Homo sapiens) (P07203 whole entry, looked up): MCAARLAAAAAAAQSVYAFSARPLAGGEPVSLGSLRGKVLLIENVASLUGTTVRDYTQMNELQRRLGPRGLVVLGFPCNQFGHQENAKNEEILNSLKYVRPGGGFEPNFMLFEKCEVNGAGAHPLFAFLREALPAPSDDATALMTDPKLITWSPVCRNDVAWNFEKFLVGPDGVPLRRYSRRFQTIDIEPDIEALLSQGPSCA
On the technique in general: In qHTS, concentration-response curves come from the screen itself.
As to `NC(=O)C(O[C@@H]1O[C@H](CO[C@@H]2O[C@H](CO)[C@@H](O)[C@H](O)[C@H]2O)[C@@H](O)[C@H](O)[C@H]1O)c1ccccc1` (stereo not given in full), the result was inactive.

Regarding `CC(=O)C1CCC(=O)N1Cc1ccccc1` (stereo not given), the “activity, negative = inhibition” value was -13.4% [at 48.8 µM]. On to `CC1CC(=O)[C@]2(O)C(C(=O)OCCc3ccc(O)c(O)c3)=CO[C@@H](O[C@@H]3O[C@H](CO)[C@@H](O)[C@H](O)[C@H]3O)[C@H]12` (stereo not given in full), for which the outcome was inactive.

In the case of `COC(=O)[C@H](Cc1cccc(C(=N)N)c1)[C@@H](C)NC(=O)c1ccc(-c2cc[n+]([O-])cc2)cc1`, the “outcome” value was “inactive [at 48.8 µM]”. The same measure, in the same setting: for `Cc1ncc(NC(=O)c2ccc(CN3CCN(C)CC3)c(C(F)(F)F)c2)cc1Nc1nccc(-c2cccnc2)n1` the value was “inactive [at 48.8 µM]”. Consider `CC(=O)OC12CC(C)C(O)C1/C=C(/COC1OC(CO)C(O)C(O)C1O)CCC1C(/C=C(\C)C2=O)C1(C)C` (stereo not given), for which the “activity, negative = inhibition” value is -16.6%. As for `NC(=O)c1ccc(F)c2c1C[C@@H](N(C1CCC1)C1CCC1)CO2`, the “activity, negative = inhibition” value was 1.49% [at 48.8 µM]. Consider `CC(C(=O)Nc1cc(C#N)ccc1CCCC(=O)O)c1ccc(F)c2ccccc12` (stereo not given), for which the “outcome” value was “inactive [at 48.8 µM]”. Regarding `CC(C)c1ccc2c(c1)[C@H](O)CC1[C@@](C)(C(=O)O)CCC[C@]21C` (stereo not given in full), the “activity, negative = inhibition” value was -11.2%.

Turning to `Cc1ccc([C@@H]2CC=C(C(=O)O)[C@H](c3ccc(C(C)(C)C)cc3)N2S(=O)(=O)c2ccc(C)cc2)cc1`, the “activity, negative = inhibition” value was -20.7% [at 48.8 µM]. In the case of `c1cc(-c2cc(C3CCNCC3)[nH]n2)ccn1`, the “activity, negative = inhibition” value is -1.11%. For the compound `C[C@]1(C2CCCC2)Cc2cc(OCC(=O)O)c(Cl)c(Cl)c2C1=O`, the “outcome” value was “inactive [at 48.8 µM]”.

On to `CC1=CCC[C@@H]2[C@](CCc3ccoc3)(C(=O)O)[C@H](C)CC[C@@]12C`, for which the “activity, negative = inhibition” value is 0.503%. Regarding `CC1(C)C[C@@H]2[C@H](C1)[C@@]1(C)C[C@]13C(O)OC[C@]3(O)[C@H]2O` (stereo not given in full), the “outcome” value was “inactive [at 48.8 µM]”. Same read-out and setting: the value for `CC1=CCC2C(C)(C)CCCC2(C)C1CC12OC1C(O)C(CO)=CC2O` (stereo not given) was “inactive”.

`CC(=O)OC[C@]12[C@@H](OC(=O)c3ccoc3)C[C@@H]3[C@@H](OC(C)=O)[C@]1(OC3(C)C)[C@@](C)(O)C[C@H](OC(=O)c1ccoc1)[C@@H]2OC(=O)c1ccoc1`: the “activity, negative = inhibition” value is -14.2% [at 15.3 µM].

The next test has as its target Phospholipid hydroperoxide glutathione peroxidase GPX4 (Homo sapiens) (UniProt P36969). The test can be described thus: Primary qHTS Assay for Inhibitors of Recombinant Selenoprotein Glutathione Peroxidase 4 (GPX4) (AID 1845192). Particulars: recombinant GPX4, GR-coupled NADPH fluorescence, 15 min; series mostly up to 27.8 µM; activity change, negative = inhibition: at the top concentration. The method, boiled down:
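GR-coupled assay: recombinant GPX4 preincubated 30 min with compound at room temperature; final 200 nM GPX4, 1 mM GSH, 0.5 mM cumene hydroperoxide, 0.5 mM NADPH, 100 nM GR, 0.01% BSA, pH 7.5 Tris. NADPH fluorescence (340/450 nm) read at 0 and 15 min.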
Turning to `C/C=C/C=C/C=C/C(=O)O[C@@H]1C=C(CO)[C@](O)(CO)[C@@]2(C)CCCC(C)(C)[C@H]12`, the “activity change, negative = inhibition” value is -22.7%. Take `CC1(C)CC[C@]2(C(=O)O)CC[C@]3(C)C(=CCC4[C@@]5(C)C[C@@H](O)[C@H](O)[C@](C)(CO)C5CC[C@]43C)[C@@H]2[C@@H]1O` (stereo not given in full): the “activity change, negative = inhibition” value is -12%. As to `CC(C)Oc1ccc(-c2nc(-c3cccc4c3CCC4NCCC(=O)O)no2)cc1C#N` (stereo not given), the “activity change, negative = inhibition” value is -2.99% [at 50 µM].

For the compound `O=S(=O)(O)c1ccc(Nc2ncnc3c2ncn3[C@@H]2O[C@H](CO)[C@@H](O)[C@H]2O)cc1`, the “activity change, negative = inhibition” value was -3.3% [at 50 µM].

Regarding `CC(C)(O)C1CC=C(C(=O)OC[C@H]2O[C@@H](OC(=O)C3=CCC(C(C)(C)O)CC3)[C@H](O)[C@@H](O)[C@@H]2O)CC1` (stereo not given in full), the “activity change, negative = inhibition” value is 2.66%. The same measure, in the same setting: for `CCC(C)(C)C1CCc2c(sc(NC(=O)c3ccc(Br)cc3)c2C#N)C1` (stereo not given) the value was -6.34% [at 50 µM]; for `Fc1ccc(-c2c3cccc(C(F)(F)F)c3nn2Cc2ccc(F)cc2Cl)cc1`, -4.75% [at 50 µM]. For the compound `C/C=C1/[C@H](O[C@@H]2O[C@H](CO)[C@@H](O)[C@H](O)[C@H]2O)OC=C2C(=O)O[C@@H]3C[C@@H](C(C)CO)[C@H](COC(=O)C[C@H]21)[C@H]3C` (stereo not given in full), the result was inactive.

`CC(C)=C1CC2[C@](C)(CC[C@@H](OC(=O)C3(C)OC3C)[C@@]2(C)O)CC1=O` (stereo not given in full): the “activity change, negative = inhibition” value was -4.27%. As for `C/C=C(\C)C(=O)O[C@H]1C=CC(=O)O[C@H]1/C=C/[C@H](O)[C@@H](C)O`, the “outcome” value was “inactive [at 50 µM]”.

On to `CC(=O)O[C@@H]1[C@@H](O)[C@H](C)O[C@@H](O[C@H]2[C@@H]3C=CO[C@@H](O[C@@H]4O[C@H](CO)[C@@H](O)[C@H](O)[C@H]4OC(C)=O)[C@@H]3[C@@]3(CO)O[C@@H]23)[C@@H]1OC(=O)/C=C/c1ccc(O)cc1`, for which the “activity change, negative = inhibition” value is 3.69% [at 15.3 µM]. `CSCC[C@H](NC(=O)[C@H](CO)NC(=O)[C@H](CCC(=O)O)NC(C)=O)C(=O)N[C@H](C=O)CC(=O)O` (Ac-ESMD-aldehyde): the “activity change, negative = inhibition” value was -11.7% [at 9.73 µM].

`COC(=O)C(CC1CCCC1)c1ccc(S(C)(=O)=O)cc1` (stereo not given): the “activity change, negative = inhibition” value is 11% [at 50 µM]. Consider `CC(O)C1CCC2C3CCC4CC(OC5OC(C(=O)O)C(O)C(O)C5O)CCC4(C)C3CCC12C` (stereo not given), for which the “activity change, negative = inhibition” value is -19.4% [at 50 µM]. Still for that read-out and setting: the value for `C/C=C(\C)C(=O)OC[C@H]1O[C@@H](O[C@H]2[C@@H](O[C@H]3O[C@H](CO)[C@@H](O)[C@H](O)[C@H]3O[C@@H]3O[C@H](CO)[C@@H](O)[C@H](O)[C@H]3O)O[C@H](COC(=O)/C(C)=C/C)[C@@H](O)[C@@H]2O)[C@H](O)[C@@H](O)[C@@H]1O` was 4.33% [at 15.3 µM]. As for `CC(C)=CCc1c(O)cc2oc3cc(C)cc(O)c3c2c1C`, the “activity change, negative = inhibition” value was -12.3% [at 50 µM]. Regarding `C=C1C(OC(C)=O)CCC2(C)CC3(O)OC(=O)C(C)=C3CC12` (stereo not given), the “activity change, negative = inhibition” value is 2.77%. With `C=CC1(C)C=C2CC[C@H]3[C@@](C)(C(=O)O)CCC[C@]3(C)C2CC1` (stereo not given in full), the “activity change, negative = inhibition” value was -23.4%.

Turning to `CNC(C)C(=O)NC(C(=O)N1CCCC1C(=O)Nc1cccc2ncccc12)C(C)C` (stereo not given), the “activity change, negative = inhibition” value is -2.14% [at 50 µM]. As to `Cc1cn(-c2cc(NC(=O)c3ccc(C)c(Nc4nccc(-c5cnccn5)n4)c3)cc(C(F)(F)F)c2)cn1`, the “activity change, negative = inhibition” value was 9.34% [at 50 µM]. Take `NC(=O)[C@H](Cc1ccccc1)NC(=O)[C@H](CCCN=C(N)N)NC(=O)C12CC3CC(CC(C3)C1)C2`: the “activity change, negative = inhibition” value is -0.516% [at 9.73 µM]. Regarding `C=C1C2(C)CC3C4(C)C=CC(=O)OC(C)(C)C4CCC3(C)C1(C(=O)OC)C(=O)C(C)(O)C2=O` (stereo not given), the “activity change, negative = inhibition” value is -6.16%. For the compound `CC1(C)CC2C(O)C3=C(CC(C)(O)C2C1)C(=O)OC3` (stereo not given), the “outcome” value is “inactive [at 50 µM]”. Turning to `NC(=O)C(O[C@@H]1O[C@H](CO[C@@H]2O[C@H](CO)[C@@H](O)[C@H](O)[C@H]2O)[C@@H](O)[C@H](O)[C@H]1O)c1ccccc1` (stereo not given in full), the “activity change, negative = inhibition” value is -4.36%. For the compound `CC(=O)C1CCC(=O)N1Cc1ccccc1` (stereo not given), the “activity change, negative = inhibition” value is 1.68% [at 50 µM]. On the same count and under the same terms, the value for `CC1CC(=O)[C@]2(O)C(C(=O)OCCc3ccc(O)c(O)c3)=CO[C@@H](O[C@@H]3O[C@H](CO)[C@@H](O)[C@H](O)[C@H]3O)[C@H]12` (stereo not given in full) was -16.4%; that for `COC(=O)[C@H](Cc1cccc(C(=N)N)c1)[C@@H](C)NC(=O)c1ccc(-c2cc[n+]([O-])cc2)cc1` was -11% [at 50 µM]. On to `Cc1ncc(NC(=O)c2ccc(CN3CCN(C)CC3)c(C(F)(F)F)c2)cc1Nc1nccc(-c2cccnc2)n1`, for which the Potency result was “inactive”.

Turning to `CC(=O)OC12CC(C)C(O)C1/C=C(/COC1OC(CO)C(O)C(O)C1O)CCC1C(/C=C(\C)C2=O)C1(C)C` (stereo not given), the “activity change, negative = inhibition” value was -5.93%. With `NC(=O)c1ccc(F)c2c1C[C@@H](N(C1CCC1)C1CCC1)CO2`, the “activity change, negative = inhibition” value was 11.3% [at 50 µM]. Regarding `CC(C(=O)Nc1cc(C#N)ccc1CCCC(=O)O)c1ccc(F)c2ccccc12` (stereo not given), the “activity change, negative = inhibition” value was 3.77% [at 50 µM].

On to `CC(C)c1ccc2c(c1)[C@H](O)CC1[C@@](C)(C(=O)O)CCC[C@]21C` (stereo not given in full), for which the “activity change, negative = inhibition” value is -14.4%. In the case of `Cc1ccc([C@@H]2CC=C(C(=O)O)[C@H](c3ccc(C(C)(C)C)cc3)N2S(=O)(=O)c2ccc(C)cc2)cc1`, the “activity change, negative = inhibition” value is -16.3% [at 50 µM].

As for `c1cc(-c2cc(C3CCNCC3)[nH]n2)ccn1`, the outcome was inactive. As to `C[C@]1(C2CCCC2)Cc2cc(OCC(=O)O)c(Cl)c(Cl)c2C1=O`, the “activity change, negative = inhibition” value is 1.32% [at 50 µM]. For `CC1=CCC[C@@H]2[C@](CCc3ccoc3)(C(=O)O)[C@H](C)CC[C@@]12C`, the outcome was inactive. As to `CC1(C)C[C@@H]2[C@H](C1)[C@@]1(C)C[C@]13C(O)OC[C@]3(O)[C@H]2O` (stereo not given in full), the “activity change, negative = inhibition” value is -3.29% [at 50 µM]. Consider `CC1=CCC2C(C)(C)CCCC2(C)C1CC12OC1C(O)C(CO)=CC2O` (stereo not given), for which the “activity change, negative = inhibition” value is -8.98%. Regarding `CC(=O)OC[C@]12[C@@H](OC(=O)c3ccoc3)C[C@@H]3[C@@H](OC(C)=O)[C@]1(OC3(C)C)[C@@](C)(O)C[C@H](OC(=O)c1ccoc1)[C@@H]2OC(=O)c1ccoc1`, the “activity change, negative = inhibition” value was -4.04% [at 15.3 µM].
